This is an account of results in ChEMBL document CHEMBL3988442, “University of Dundee, Small-Polar-MMV Screening Library” (2021).

For some of these results: Potency and affinity values are given separately.

Common to all, as to parameters: scale not given: direction of the effect not stated beside the values
The target in test [1] is Protein translocase subunit SecA (Escherichia coli (strain K12)) (UniProt P10408). In words: Assay to Identify E. coli SecA ATPase Inhibitors. The format is functional. The settings on record: 30 µM.
Test [2] has as its target T1, Ubiquitin-activating enzyme e1, putative (Leishmania donovani (strain BPK282A1)) (UniProt E9BSI1).
T1 sequence (whole entry): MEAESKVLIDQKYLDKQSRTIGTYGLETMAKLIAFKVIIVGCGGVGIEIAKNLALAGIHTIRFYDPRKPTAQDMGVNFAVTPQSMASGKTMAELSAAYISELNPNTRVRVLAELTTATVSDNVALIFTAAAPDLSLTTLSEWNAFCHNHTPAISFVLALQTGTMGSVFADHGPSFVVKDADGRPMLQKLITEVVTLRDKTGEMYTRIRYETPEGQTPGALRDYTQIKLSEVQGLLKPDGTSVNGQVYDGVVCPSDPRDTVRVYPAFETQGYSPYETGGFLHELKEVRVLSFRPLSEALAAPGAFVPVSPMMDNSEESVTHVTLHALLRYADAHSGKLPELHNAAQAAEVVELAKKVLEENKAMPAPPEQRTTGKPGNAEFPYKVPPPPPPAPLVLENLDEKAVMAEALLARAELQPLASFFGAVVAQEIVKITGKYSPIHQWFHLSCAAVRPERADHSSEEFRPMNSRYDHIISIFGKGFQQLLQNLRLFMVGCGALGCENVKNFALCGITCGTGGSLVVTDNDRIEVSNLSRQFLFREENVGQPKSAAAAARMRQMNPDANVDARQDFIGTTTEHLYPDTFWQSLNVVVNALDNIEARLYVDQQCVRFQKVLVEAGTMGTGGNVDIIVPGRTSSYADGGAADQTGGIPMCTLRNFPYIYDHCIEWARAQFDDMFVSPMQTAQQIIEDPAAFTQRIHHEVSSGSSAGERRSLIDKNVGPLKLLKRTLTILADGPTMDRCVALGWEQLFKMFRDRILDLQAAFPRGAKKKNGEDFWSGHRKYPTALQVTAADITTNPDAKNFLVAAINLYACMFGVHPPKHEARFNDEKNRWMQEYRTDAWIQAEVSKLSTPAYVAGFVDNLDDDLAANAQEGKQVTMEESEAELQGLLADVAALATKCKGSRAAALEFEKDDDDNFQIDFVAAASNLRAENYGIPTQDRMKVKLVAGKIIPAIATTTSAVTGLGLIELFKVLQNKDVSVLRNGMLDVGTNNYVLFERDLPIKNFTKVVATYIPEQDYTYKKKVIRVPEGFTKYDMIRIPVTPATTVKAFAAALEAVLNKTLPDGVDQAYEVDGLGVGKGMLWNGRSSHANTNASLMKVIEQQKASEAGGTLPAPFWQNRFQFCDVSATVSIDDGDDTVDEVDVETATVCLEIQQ
In words: Leishmania donovani Ubiquitin Activating Enzyme (LdE1). The format is functional. The settings on record: 30 µM.

Test [3] concerns the target AMP-activated protein kinase, AMPK (Homo sapiens) (UniProt P54646+O43741+P54619+Q9UGJ0+Q9Y478+Q13131+Q9UGI9). In words: AMP-dependent Kinase enzyme assay. An in vitro enzyme assay that detects ADP turnover that is directly proportional to AMPK activity. This uses naive AMPK that is activated during the assay with MK-8722. It is filed as functional. The settings on record: 30 µM.

For test [4], the target named is Sialic acid-binding Ig-like lectin 9 (Homo sapiens) (UniProt Q9Y336). In words: Hs-Siglec9 ALPHAscreen SOP 20170721. The settings on record: 10 µM.
A further test concerns Trypanosoma cruzi. In words: Trypanosoma cruzi phosphomannomutase and mannose-1-phosphate guanylyltransferase assay. It is filed as functional. The conditions noted are these: 10 µM.
The target in test [5] is T2, Arginase-2, mitochondrial (Homo sapiens) (UniProt P78540).
T2 sequence (whole entry): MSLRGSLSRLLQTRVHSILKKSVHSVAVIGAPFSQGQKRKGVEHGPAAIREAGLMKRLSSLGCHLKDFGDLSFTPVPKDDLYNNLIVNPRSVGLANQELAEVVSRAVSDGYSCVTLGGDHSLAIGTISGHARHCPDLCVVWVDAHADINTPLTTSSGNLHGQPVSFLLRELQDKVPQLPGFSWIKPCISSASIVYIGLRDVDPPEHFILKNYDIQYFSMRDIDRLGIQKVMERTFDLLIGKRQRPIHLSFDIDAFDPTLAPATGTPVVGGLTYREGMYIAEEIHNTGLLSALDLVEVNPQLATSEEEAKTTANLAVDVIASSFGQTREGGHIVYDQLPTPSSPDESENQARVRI
In words: in vitro enzyme assay to detect the production of urea directly proportional to the activity of Arginase II. Also: in the data most compounds retested in dose-response had high values. The settings on record: 33.3 µM. It is filed as functional.

Test [6] deals with T3, Proteasome subunit beta (Trypanosoma cruzi) (UniProt O96673).
T3 sequence (whole entry): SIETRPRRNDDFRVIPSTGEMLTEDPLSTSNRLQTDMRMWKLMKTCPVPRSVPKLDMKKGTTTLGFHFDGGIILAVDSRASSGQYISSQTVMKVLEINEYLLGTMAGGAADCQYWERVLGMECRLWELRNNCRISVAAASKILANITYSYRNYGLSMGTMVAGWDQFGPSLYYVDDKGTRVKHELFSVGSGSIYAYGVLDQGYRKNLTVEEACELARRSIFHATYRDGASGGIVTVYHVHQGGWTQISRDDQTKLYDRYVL
In words: Trypanosoma cruzi proteasome chymotrypsin-like activity (TcProtChymo) assay. Also: in the data most compounds retested in dose-response had high values. It is filed as functional. The conditions noted are these: 9.37 µM.

The species named for a further test is Homo sapiens. In words: To identify inhibition of the IFN signalling (Jak-Stat) pathway via expression of an eGFP reporter gene under the control of an IFN-stimulated response element (ISRE) containing MxA promoter. It is filed as functional. The settings on record: 30 µM. In general terms: Reporter assays use an easily measured gene product as a stand-in for the process of interest.

Test [7] concerns the target T4, Tyrosyl-tRNA synthetase, putative (Trypanosoma cruzi (strain CL Brener)) (UniProt Q4DSP6).
T4 sequence (whole entry): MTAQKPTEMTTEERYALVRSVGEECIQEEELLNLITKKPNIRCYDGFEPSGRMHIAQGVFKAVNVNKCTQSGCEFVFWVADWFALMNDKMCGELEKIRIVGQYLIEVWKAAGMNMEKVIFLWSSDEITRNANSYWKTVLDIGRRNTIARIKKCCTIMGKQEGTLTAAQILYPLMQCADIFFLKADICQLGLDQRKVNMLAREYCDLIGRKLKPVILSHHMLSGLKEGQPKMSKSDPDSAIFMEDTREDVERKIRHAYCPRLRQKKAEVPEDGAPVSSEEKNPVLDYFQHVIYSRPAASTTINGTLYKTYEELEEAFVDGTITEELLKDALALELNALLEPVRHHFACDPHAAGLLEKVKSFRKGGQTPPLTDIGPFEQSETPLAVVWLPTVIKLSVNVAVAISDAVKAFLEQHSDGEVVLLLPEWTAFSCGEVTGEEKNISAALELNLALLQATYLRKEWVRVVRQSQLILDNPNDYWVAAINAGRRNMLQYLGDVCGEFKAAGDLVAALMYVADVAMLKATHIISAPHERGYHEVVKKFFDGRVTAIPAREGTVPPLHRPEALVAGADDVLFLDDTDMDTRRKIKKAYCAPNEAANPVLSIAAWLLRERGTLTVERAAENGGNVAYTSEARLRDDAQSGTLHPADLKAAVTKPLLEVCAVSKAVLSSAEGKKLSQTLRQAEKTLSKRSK
In words: Trypanosoma cruzi tyrosyl tRNA synthetase (TcYRS) _High Tyrosine SOP. Also: in the data most compounds retested in dose-response had high values. The settings on record: 30 µM. The format is functional.

Test [8] deals with T4, Tyrosyl-tRNA synthetase, putative (Trypanosoma cruzi (strain CL Brener)). In words: Trypanosoma cruzi tyrosyl tRNA synthetase (TcYRS) SOP. The format is functional. The settings on record: 30 µM.
Test [9] concerns the target Chromo domain-containing protein 1 (Saccharomyces cerevisiae (strain ATCC 204508 / S288c) (Baker's yeast)) (UniProt P32657). In words: ScCHD-1 Enzyme Inhibition Assay. Also: in the data most compounds retested in dose-response had high values. The settings on record: 30 µM. The format is functional.

Sequence of Chromo domain-containing protein 1 (Saccharomyces cerevisiae (strain ATCC 204508 / S288c) (Baker's yeast)) (P32657 whole entry, the tested form may be a part): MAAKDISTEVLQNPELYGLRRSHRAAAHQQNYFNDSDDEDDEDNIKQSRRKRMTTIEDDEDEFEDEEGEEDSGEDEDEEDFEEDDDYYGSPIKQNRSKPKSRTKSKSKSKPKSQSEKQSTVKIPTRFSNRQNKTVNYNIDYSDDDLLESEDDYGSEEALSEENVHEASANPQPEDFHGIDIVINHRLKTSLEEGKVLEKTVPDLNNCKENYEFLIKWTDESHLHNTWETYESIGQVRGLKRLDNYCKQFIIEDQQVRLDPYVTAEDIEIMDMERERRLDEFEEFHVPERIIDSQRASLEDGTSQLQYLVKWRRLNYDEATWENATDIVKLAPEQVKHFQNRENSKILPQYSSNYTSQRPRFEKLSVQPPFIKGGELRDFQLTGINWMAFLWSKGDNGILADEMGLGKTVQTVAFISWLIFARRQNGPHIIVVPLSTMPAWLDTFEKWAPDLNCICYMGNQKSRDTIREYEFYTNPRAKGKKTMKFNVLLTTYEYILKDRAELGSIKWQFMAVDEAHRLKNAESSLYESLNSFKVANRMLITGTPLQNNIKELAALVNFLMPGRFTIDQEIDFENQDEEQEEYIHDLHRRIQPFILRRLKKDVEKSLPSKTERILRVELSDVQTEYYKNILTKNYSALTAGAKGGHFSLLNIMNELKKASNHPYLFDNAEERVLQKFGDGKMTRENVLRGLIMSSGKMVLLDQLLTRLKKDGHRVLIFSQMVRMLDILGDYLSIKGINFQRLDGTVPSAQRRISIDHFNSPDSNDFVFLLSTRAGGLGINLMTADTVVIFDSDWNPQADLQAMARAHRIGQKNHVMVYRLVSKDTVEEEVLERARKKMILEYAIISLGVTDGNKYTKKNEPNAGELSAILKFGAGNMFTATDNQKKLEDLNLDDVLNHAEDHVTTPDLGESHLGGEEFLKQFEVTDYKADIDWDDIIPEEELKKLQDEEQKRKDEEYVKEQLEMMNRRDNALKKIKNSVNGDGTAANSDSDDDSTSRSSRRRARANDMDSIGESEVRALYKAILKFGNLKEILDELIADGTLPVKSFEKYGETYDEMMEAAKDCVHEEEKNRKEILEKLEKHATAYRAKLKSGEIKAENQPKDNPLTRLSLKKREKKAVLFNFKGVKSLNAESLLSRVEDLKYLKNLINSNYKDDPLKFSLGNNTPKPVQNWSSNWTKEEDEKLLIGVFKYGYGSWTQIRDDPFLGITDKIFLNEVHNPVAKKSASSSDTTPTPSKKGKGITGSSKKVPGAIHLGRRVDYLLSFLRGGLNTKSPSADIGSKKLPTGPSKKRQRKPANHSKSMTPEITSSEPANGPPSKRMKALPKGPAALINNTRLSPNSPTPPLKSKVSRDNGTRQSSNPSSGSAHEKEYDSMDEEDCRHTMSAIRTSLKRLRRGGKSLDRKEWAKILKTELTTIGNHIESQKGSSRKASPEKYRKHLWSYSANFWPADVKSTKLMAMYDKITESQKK
Sequence of Sialic acid-binding Ig-like lectin 9 (Homo sapiens) (Q9Y336 whole entry): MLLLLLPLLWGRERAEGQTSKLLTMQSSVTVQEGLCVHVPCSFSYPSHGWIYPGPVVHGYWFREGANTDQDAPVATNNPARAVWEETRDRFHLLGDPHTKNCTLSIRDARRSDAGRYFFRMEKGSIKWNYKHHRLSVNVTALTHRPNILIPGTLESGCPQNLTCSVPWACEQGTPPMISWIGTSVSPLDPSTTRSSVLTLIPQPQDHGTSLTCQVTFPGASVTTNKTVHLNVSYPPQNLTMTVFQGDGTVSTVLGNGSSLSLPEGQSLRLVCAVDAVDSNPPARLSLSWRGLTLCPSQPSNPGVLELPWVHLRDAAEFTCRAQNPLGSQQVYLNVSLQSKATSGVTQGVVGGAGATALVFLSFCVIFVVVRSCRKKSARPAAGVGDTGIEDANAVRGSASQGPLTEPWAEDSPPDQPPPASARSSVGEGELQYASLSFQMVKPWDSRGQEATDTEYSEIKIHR
Sequence of Protein translocase subunit SecA (Escherichia coli (strain K12)) (P10408 whole entry): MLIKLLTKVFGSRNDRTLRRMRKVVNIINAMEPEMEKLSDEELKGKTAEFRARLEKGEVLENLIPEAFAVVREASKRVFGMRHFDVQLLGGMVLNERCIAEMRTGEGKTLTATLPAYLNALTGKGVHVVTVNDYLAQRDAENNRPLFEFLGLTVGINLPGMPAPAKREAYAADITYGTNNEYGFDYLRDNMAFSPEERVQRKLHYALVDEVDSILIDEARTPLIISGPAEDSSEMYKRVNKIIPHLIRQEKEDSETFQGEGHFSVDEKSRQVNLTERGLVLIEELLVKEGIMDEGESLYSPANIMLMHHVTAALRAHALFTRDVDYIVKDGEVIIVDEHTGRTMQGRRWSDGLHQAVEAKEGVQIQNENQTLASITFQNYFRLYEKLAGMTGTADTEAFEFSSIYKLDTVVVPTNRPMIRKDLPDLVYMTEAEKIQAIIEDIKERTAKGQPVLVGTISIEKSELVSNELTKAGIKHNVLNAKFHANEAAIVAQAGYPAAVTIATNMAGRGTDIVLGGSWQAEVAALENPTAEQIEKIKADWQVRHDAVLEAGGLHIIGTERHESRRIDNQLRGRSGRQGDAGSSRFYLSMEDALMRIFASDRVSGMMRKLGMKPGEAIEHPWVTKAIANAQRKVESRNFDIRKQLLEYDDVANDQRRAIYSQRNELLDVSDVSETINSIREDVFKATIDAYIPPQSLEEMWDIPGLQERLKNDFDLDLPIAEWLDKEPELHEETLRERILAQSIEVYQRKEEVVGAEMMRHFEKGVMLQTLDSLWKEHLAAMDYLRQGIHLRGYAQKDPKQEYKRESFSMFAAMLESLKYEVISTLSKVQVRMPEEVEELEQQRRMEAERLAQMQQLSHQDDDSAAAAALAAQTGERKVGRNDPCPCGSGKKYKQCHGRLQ

Regarding `COCCN(Cc1ccoc1)C(=O)c1ccccc1Cl`, the Percent Effect in test [1] was -4.82%; in test [2], 0%; in [3], 0.957%; in test [4], -4.22%; in the test with Trypanosoma cruzi, -4.24%; in test [5], -1.94%. Moreover, the Percent Effect in test [6] was 0.522%; in the test filed under Homo sapiens, 14.2%; in test [7], 1.06%; in test [8] it was 1.28%; in [9], -1.4%.

With `Cc1cnn(CC2CN(c3ncnc4ccccc34)CCO2)c1` (stereo unspecified), the Percent Effect in test [1] was -1.94%; in test [2] it was -7.59%; in [3] it was 1.23%; in test [4] it was 9.68%; in the test on Trypanosoma cruzi, 8.03%; in test [5], -1.14%. Also, the Percent Effect was 1.39% in [6]; 37.6% in the test listed under Homo sapiens; 1.48% in [7]; 1.27% in [8]; -3.24% in test [9].

Consider `Cc1cnc2n(c1=O)CC(C(=O)Nc1ccccc1Cl)CS2` (stereo unspecified), for which the Percent Effect in test [1] is -2.2%; in test [2], -2.74%; in test [3], -2.72%; in test [4], 0.622%; in the test with Trypanosoma cruzi, -2.94%; in test [5] it was -1.36%. The Percent Effect was 5.68% in [6]; -7.02% in the test filed under Homo sapiens; 1.07% in [7]; 0% in test [8]; -1.89% in [9].

With `CC1CCCN(CCNC(=O)c2cncnc2C(C)C)C1` (stereo unspecified), the Percent Effect in [1] is -2.89%; in test [2] it was 6.94%; in test [3], -1.93%; in test [4] it was -5.17%; in the test on Trypanosoma cruzi it was -4.96%; in test [5], 0.442%. For the same compound, the Percent Effect was 8.25% in [6]; -15.9% in the test filed under Homo sapiens; 4.21% in [7]; 12.8% in [8]; -3.15% in [9].

With `Cc1nc2n(n1)CC(Nc1cc(C(F)(F)F)nc3ncnn13)CC2` (stereo unspecified), the Percent Effect in [1] is -4.34%; in test [2], 5.48%; in test [3], 10.2%; in test [4] it was -0.512%; in the test with Trypanosoma cruzi it was 5.49%; in test [5], -0.909%. The Percent Effect in test [6] was 11.4%; in the test listed under Homo sapiens, -14.4%; in [7], 2.15%; in [8], 17.5%; in test [9], -3.28%.

On to `O=C(NCC1CCOC1)c1csc(-c2cccc(Cl)c2)n1` (stereo unspecified), for which the Percent Effect in [1] was -3.12%; in [2], 10.4%; in test [3], 3.54%; in [4], -3.81%; in the test with Trypanosoma cruzi, -5.24%; in test [5], 0.712%. The Percent Effect in test [6] was 8.62%; in the test filed under Homo sapiens it was 25.1%; in test [7] it was 1.94%; in test [8], 14.6%; in test [9], -5.77%.

In the case of `CCOc1ccc(-n2nnc(C(=O)O)c2-c2ccccn2)cc1`, the Percent Effect in test [1] is -1.24%; in test [2], 7.89%; in test [3], 4.82%; in [4], -2.3%; with Trypanosoma cruzi it was 0.487%; in test [5], 0%. Also, the Percent Effect is 29.2% in [6]; 5.63% in the test filed under Homo sapiens; 3.19% in test [7]; 13% in test [8]; -4.17% in test [9].

As for `CC(C)(C)n1ncc2c1CCCC2NCc1cccc2c1OCO2` (stereo unspecified), the Percent Effect in [1] was -2.65%; in [2], -1.27%; in [3], 2.85%; in [4], 2.62%; in the test on Trypanosoma cruzi, -4.41%; in test [5], 6.24%. In addition, the Percent Effect in test [6] is 10.1%; in the test filed under Homo sapiens it was 12.2%; in test [7], 1.04%; in [8], -5.06%; in [9] it was -10.4%.

For the compound `O=C(NCC1(CO)CC1)c1cccc2ccccc12`, the Percent Effect was -5.68% in test [1]; 2.74% in test [2]; 20.9% in [3]; -5.02% in test [4]; -4.9% in the test with Trypanosoma cruzi; -0.455% in test [5]. The Percent Effect is 10.7% in test [6]; 0.244% in the test filed under Homo sapiens; 6.45% in [7]; 2.5% in [8]; -1.94% in [9].

As to `Cc1nc(-c2ccsc2)ccc1C(=O)NCCC(=O)N1CCCC1`, the Percent Effect in test [1] is -5.91%; in [2], 13.2%; in test [3], -2.05%; in test [4] it was 5.21%; in the test on Trypanosoma cruzi it was 6.2%; in test [5] it was 1.15%. Also, the Percent Effect in test [6] was 3.34%; in the test listed under Homo sapiens, -2.2%; in test [7], -1.47%; in test [8] it was 9.76%; in test [9] it was -11.3%.

As to `COCC(=O)N1CCC[C@]2(C(=O)N(C)C)CN(c3ccccn3)C[C@@H]2C1`, the Percent Effect in [1] was -2.73%; in [2], 5.33%; in test [3], -3.72%; in test [4] it was 0.562%; with Trypanosoma cruzi it was 5.02%; in [5], -50.4%. The Percent Effect in test [6] was 16.2%; in the test filed under Homo sapiens it was -8.04%; in [7] it was 6.25%; in test [8], 5%; in test [9] it was -8.42%.
